MbtI inh: MbtI salicylate synthase inhibitors, primary screen, biochemical, fluorescence intensity. inhibition, % (no concentration beside the values). P9WFX0. purified MbtI enzyme, fluorescence intensity read-out. actives 0.89% (n = 100,000); in the data active = inhibition mostly above about 56%, no sharp cut-off; inactive = mostly below about 77%
Target sequence (P9WFX0 whole entry, looked up): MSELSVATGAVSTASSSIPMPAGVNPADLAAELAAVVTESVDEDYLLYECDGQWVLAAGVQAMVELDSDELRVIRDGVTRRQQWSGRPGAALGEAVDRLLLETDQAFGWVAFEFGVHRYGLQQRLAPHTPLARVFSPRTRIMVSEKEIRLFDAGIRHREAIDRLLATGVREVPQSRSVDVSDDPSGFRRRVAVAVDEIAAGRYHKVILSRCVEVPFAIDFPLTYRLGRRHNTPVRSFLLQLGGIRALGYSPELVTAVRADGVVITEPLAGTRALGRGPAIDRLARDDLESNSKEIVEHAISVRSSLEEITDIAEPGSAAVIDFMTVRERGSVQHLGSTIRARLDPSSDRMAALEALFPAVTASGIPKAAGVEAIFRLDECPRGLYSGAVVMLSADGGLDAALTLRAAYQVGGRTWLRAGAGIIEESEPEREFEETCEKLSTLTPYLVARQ
MenB inh: M. tuberculosis MenB inhibitors, primary screen, biochemical, absorbance; 1,4-dihydroxy-2-naphthoyl-CoA synthase (Mycobacterium tuberculosis (strain ATCC 25618 / …; MenB enzyme assay, absorbance read-out; inhibition, % (no concentration beside the values); actives 0.43% (n = 100,000); in the data active = inhibition above about 21%, passing the limit was not always enough
PV pol inh: poliovirus RdRp elongation inhibitors, primary screen, biochemical, fluorescence polarization, total intensity; Genome polyprotein (Poliovirus type 1 (strain Mahoney)), P03300; poliovirus polymerase elongation; active compounds read low; % elongation, % (compound at 16.7 µg/mL); actives 0.66% (n = 150,000); in the data active = % elongation below about 90%
The depositor's hits bear a star; nt = no result shown. Most compounds without a hit are left out; they make up all but 1.4% or so of the library.

SMILES	MbtI inh	MenB inh	PV pol inh
O=C(CSc1nc2ccccc2s1)NCCC1=CCCCC1	3	nt	102
Cc1cccc(C(N)=S)c1	62*	-17	98
Cc1ccc(N=C2NN=C(c3ccccc3)C(C(=O)Nc3ccc4c(c3)OCO4)S2)cc1 (configuration not stated)	39	-7	85*
COc1ccc2sc(C3C(=O)c4cccnc4C3=O)nc2c1 (configuration not stated)	nt	-12	106
COc1cc2c(cc1OC)CN(C1CC(=O)N(CCc3ccccc3)C1=O)CC2 (configuration not stated)	17	4	106
CCN(C(=O)CSc1nc2ccccc2n1Cc1ccc(F)cc1Cl)c1ccccc1	nt	nt	105
CSc1scc2c1C(=O)/C(=C/N(C)C)CC2	21	-25	63*
CC1=C/C(=N\NC(=O)CCN2CCN(c3ccccc3)CC2)CC1	1	-8	107
Cc1ccc(-[n+]2cc(NC(=O)/C(C#N)=C/c3ccccc3)on2)cc1	-2	-137	102
CCCCNC(=O)Sc1ccc2ccccc2c1	51	-8	84*
O=C(OCc1nnc(-c2ccc(Cl)cc2)o1)C1=NN(c2ccccc2)C(=O)CC1	-3	-4	102
COc1c(C)cc(NS(=O)(=O)c2ccc3c(c2)OCCO3)cc1C	nt	nt	109
CCCc1[nH]n(-c2ccccc2)c(=O)c1C(C)=NCCOC	12	30	103
CCCN(CCC)C(=O)Cn1c(=O)oc2cc(S(=O)(=O)N3CC(C)CC(C)C3)ccc21 (configuration not stated)	14	-17	100
O=C(O)CN=C1NC2(CCCC2)Cc2ccccc21	-1	34*	100
S=c1[nH]nc(NC2CC2)s1	89*	-37	102
N#CC1=C(SCc2ccccc2)SCNC1=O	9	29	100
